From the supplement of paper PMC3545927
The other results are listed elsewhere or left out. No count for the full screen is at hand.

Molecular target: furin, P09958
Experiment: furin cleavage Z-score vs untreated control; higher = more cleavage, active = 3.5 or more, inactive = 1 or less, 8 variable residues between constant flanks
How it was run: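 Cleavage by purified furin was measured on 8-mer peptides fused to a cDNA oligonucleotide and held on magnetic beads by their N-terminus. Reactions (0.01 ml, 1:10 enzyme:substrate) ran 7.5, 15 or 30 min in 50 mM HEPES pH 7.5 with CaCl2 and NaCl. Released DNA was adapter-tagged by PCR and sequenced, with read counts giving abundance. Log counts versus furin-free reactions were lowess-adjusted and scaled by median absolute deviation to give the cleavage Z-score.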

Chain of furin, P09958 (P09958 whole entry): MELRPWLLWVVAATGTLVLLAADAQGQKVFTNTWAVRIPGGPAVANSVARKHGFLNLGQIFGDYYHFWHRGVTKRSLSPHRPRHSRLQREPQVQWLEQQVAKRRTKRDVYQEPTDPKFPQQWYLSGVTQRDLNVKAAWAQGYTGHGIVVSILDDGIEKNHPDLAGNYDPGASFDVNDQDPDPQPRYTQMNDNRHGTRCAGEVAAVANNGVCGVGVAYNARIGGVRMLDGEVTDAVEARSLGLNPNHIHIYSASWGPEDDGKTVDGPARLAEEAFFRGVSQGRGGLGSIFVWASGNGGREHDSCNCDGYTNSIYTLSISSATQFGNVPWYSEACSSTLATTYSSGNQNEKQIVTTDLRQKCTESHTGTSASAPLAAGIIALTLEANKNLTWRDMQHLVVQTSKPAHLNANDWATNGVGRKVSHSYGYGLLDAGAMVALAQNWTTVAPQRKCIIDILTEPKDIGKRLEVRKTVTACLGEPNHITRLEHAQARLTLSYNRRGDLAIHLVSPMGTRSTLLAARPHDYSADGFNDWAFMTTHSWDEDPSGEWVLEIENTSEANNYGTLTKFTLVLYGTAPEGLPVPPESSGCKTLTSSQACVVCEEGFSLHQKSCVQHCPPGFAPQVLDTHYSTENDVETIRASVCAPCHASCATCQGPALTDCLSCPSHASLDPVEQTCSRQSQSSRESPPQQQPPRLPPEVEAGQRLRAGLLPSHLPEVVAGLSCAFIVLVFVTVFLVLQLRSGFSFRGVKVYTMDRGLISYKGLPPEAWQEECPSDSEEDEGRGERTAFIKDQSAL

Sequence | furin cleavage Z-score (7.5 min) | furin cleavage Z-score (15 min) | furin cleavage Z-score (30 min)
CAEYDLELITAGNASASA [HC1549] | -0.697 (inactive) | -1.21 (inactive) | -2.02 (inactive)
CASLKKIKRSAGNASASA [FS-297] | 7.52 (active) | 5.89 (active) | 5.86 (active)
CAKSSRIKRSAGNASASA [FS-46] | 11.3 (active) | 10.3 (active) | 8.65 (active)
CACPNIIKRSAGNASASA [FS-1515] | 2.47 | 0.593 (inactive) | 1.43
CAVRTRIKRSAGNASASA [FS-1179] | 12.5 (active) | 13.6 (active) | 9.29 (active)
CAASPKGPVIAGNASASA [HC706] | 0.401 (inactive) | -0.666 (inactive) | -0.477 (inactive)
CATDNSSPPVAGNASASA [HC766] | 0.776 (inactive) | 0.102 (inactive) | -1.25 (inactive)
CAYIRRTKRFAGNASASA [FS-576] | 1.05 | 1.14 | 0.61 (inactive)
CATLKRTRKFAGNASASA [FS-728] | 0.831 (inactive) | 2.85 | 1.42
CAGHFRLKRTAGNASASA [FS-781] | 7.47 (active) | 7.94 (active) | 7.12 (active)
CAATSILGIGAGNASASA [HC822] | -1.81 (inactive) | -0.57 (inactive) | 0.323 (inactive)
CAATSRTKRFAGNASASA [FS-403] | 8.04 (active) | 8.57 (active) | 8.59 (active)
CATHRRTKRFAGNASASA [FS-1291] | 4.37 (active) | 4.6 (active) | 3.54 (active)
CAGNRRLKRFAGNASASA [FS-330] | 8.6 (active) | 8.74 (active) | 8.35 (active)
CAMEECNQHLAGNASASA [HC38] | 0.469 (inactive) | 2.66 | 0.708 (inactive)
CARCARSSFTAGNASASA [FS-2895] | -1.39 (inactive) | -0.507 (inactive) | -0.615 (inactive)
CAVPAKSVCGAGNASASA [HC409] | -1.6 (inactive) | 0.783 (inactive) | -0.986 (inactive)
CALHCPTDCFAGNASASA [HC450] | 0.987 (inactive) | -0.346 (inactive) | 0.0192 (inactive)
CAHSYSPGEIAGNASASA [HC1608] | -0.391 (inactive) | -1.22 (inactive) | -0.845 (inactive)
CAYHHKFNSSAGNASASA [HC382] | -0.863 (inactive) | -0.739 (inactive) | -0.583 (inactive)
CAGPGREDRFAGNASASA [FS-1590] | 0.0501 (inactive) | -0.782 (inactive) | 0.43 (inactive)
CAARPRWIWFAGNASASA [HC1654] | 0.126 (inactive) | 1.51 | 1.36

Sequence | furin cleavage Z-score (7.5 min) | furin cleavage Z-score (15 min) | furin cleavage Z-score (30 min)
CAARNRQKRFAGNASASA [FS-1308] | 9.16 (active) | 10.4 (active) | 8.81 (active)
CATVGRVKRFAGNASASA [FS-306] | 9.9 (active) | 9.6 (active) | 9.08 (active)
CAVCARAQAPAGNASASA [HC957] | -0.611 (inactive) | -0.626 (inactive) | 0.901 (inactive)
CAPIDTTIMAAGNASASA [HC1437] | -1.63 (inactive) | 0.33 (inactive) | -1.75 (inactive)
CAMVECSQHLAGNASASA [HC1690] | 1.97 | 0.64 (inactive) | 0.696 (inactive)
CAHDVVCCSMAGNASASA [HC2115] | -0.409 (inactive) | -0.66 (inactive) | 0.0366 (inactive)
CAVKCCSMSYAGNASASA [HC2014] | -0.221 (inactive) | 0.288 (inactive) | -1.16 (inactive)
CAASAYQVRNAGNASASA [HC255] | 2.82 | -0.339 (inactive) | 0.446 (inactive)
CALSFRLKRNAGNASASA [FS-1372] | 12.3 (active) | 11.1 (active) | 9.61 (active)
CAQLRRHIDLAGNASASA [HC289] | -1.12 (inactive) | 0.114 (inactive) | 0.176 (inactive)
CATARHTPVNAGNASASA [HC1570] | -0.556 (inactive) | -0.38 (inactive) | -0.627 (inactive)
CANSTALNCNAGNASASA [HC372] | 1.61 | 1.23 | 0.944 (inactive)
CAQLRRYPRNAGNASASA [FS-1249] | 10 (active) | 10.4 (active) | 8.2 (active)
CAQLRRLKRNAGNASASA [FS-284] | 13 (active) | 12.1 (active) | 9.76 (active)
CAVYYLTRDPAGNASASA [HC1561] | -0.916 (inactive) | -0.905 (inactive) | -0.163 (inactive)
CAEEVSFRVGAGNASASA [HC1232] | 0.0764 (inactive) | 1.08 | -0.114 (inactive)
CATVVTSTWVAGNASASA [HC2158] | 0.721 (inactive) | 0.128 (inactive) | 0.308 (inactive)
CAINSVWKDLAGNASASA [HC1430] | 0.0949 (inactive) | 0.0646 (inactive) | 0.992 (inactive)
CAHSERKKRRAGNASASA [FS-249] | 8.63 (active) | 10.6 (active) | 10.2 (active)
CAEILRKSRRAGNASASA [HC1297] | -0.468 (inactive) | 1.48 | -0.599 (inactive)
CAFCCRKKRRAGNASASA [FS-586] | 3.8 (active) | 4.73 (active) | 5.93 (active)
